The subject of the test is VDR:RXRa (NR concentration 270 nM, RXRa partner concentration 90 nM). The test can be described thus: PBM binding z-score (relative to random genomic background probes); higher = stronger binding; sequences stand for … in GC…GCGATTGACAGCGTAGAATGAAGG
The method, then: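 Protein-binding microarray (Agilent 4x180K custom design, double-stranded 60-nt probes: 5' GC cap, 34-nt variable region, 24-nt constant primer region; full probe sequence given). Purified or IVT nuclear receptor:RXRα heterodimers (3:1 NR:RXRα, mostly 270:90 nM) or homodimers were incubated for 1 h in PBS with 2% milk and no ligand, then detected with Alexa488 antibodies. Fluorescence from o1-orientation probes (~5 replicates averaged) was converted to z-scores against 500 random hg19 background probes. Variable regions are seed direct-repeat (DR0–DR5) sites, all their single-nucleotide variants and half-site ablations.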
On to ACTCGGAGGACATAGGTCAGAGCTACGCCAGTGA, for which the PBM binding z-score amounted to 1.03.
Turning to GGAACAAGGGCAAAGTTGATAGCATCTGTCGACG, the PBM binding z-score was found to be 0.828.
The sequence CCGACTGGGGCAAGGTTACCATCACGCACAGCCA registered a PBM binding z-score of -0.00962.
The sequence ATCTCCAGGTAAAGTTCAGTGAAAGATCGATAGA yielded a PBM binding z-score of 1.83.
For CCTACTGGGCCAAAAAGGTCACTGATGCCGATAA, the PBM binding z-score stood at 4.5.
GATACAGGGTTAAGGCCAGAGTACGCGTATTGAT yielded a PBM binding z-score of 1.05.
The value for CATACAGGGTCAGCTAGGACAGAGTAGGGACGGC was 4.03; that for CGAACTAGGTCAGAACAGGACAGCGAAGGATGAT was 0.817.
Take ATATGTAGGTTATATCCGGGTCATTCAGGCTATG: the PBM binding z-score worked out at 4.11.
The value for TCATATAGCTAAAGGTGAAAGTCGAACGATATGA was 0.865; that for ACTAGCAGGCCAAGGATCACTCAAGATTAGTCCG was -0.428.
As for GCTATGAGTTGAAAGGGCAACCGAATGATTCTCG, the PBM binding z-score is 1.2.
The value for ATATGTAGGTTACCTCCGGGTCATTCAGGCTATG was 4.01; that for TCGAGTAGGTTACTAATGGGGCATTCAGCTTTCT was 0.0839.
The sequence CTCGAAAGGTCGGTTGAGGTGAGTATCCGGATAA displayed a PBM binding z-score of 2.13.
The value for CCTTACGGGTCACTCCAGGTTATGGCATCGGAGT was 4.08.
In the case of TCTTGTAGATCAGCAGGTTACGAAAGCTGGCCAA, the PBM binding z-score was -0.0746.
The sequence CCTATTAGTTGACGATAAGGGCAACCGAAGCTCG returned a PBM binding z-score of 0.128.
For CCTTACGGGTCACTGACAGGTTTTAGCATTTGGA, the PBM binding z-score turned out to be 3.31.
Regarding TGAATGAGGTTATAATATCAGGGAACGTTGCAAA, the PBM binding z-score is 1.35.
As for GCAGACAGGTGAAACGCAGGTATCTCAGGGTGGC, the PBM binding z-score was -0.475.
As to GGAACGAGGGCATTCGAGCTGATAGCATGGCGAT, the PBM binding z-score was 0.809.
Take TCATATAGGTAATACAGGTTAAAGTCGGCATCTA: the PBM binding z-score was determined as 1.88.
Sequence TAGCCTAGGGCATTGGGCCAGTATAGTACGCATC showed a PBM binding z-score of -0.414.
The sequence CGAACTAGGTCAGAACAGGACGGTGAAGGATGAT gave a PBM binding z-score of 0.0677.
Consider CAGCCTAGGTCAGAGCCAGTATAGGAGGAACGTT, for which the PBM binding z-score is 0.207.
Sequence CCTACTTGGCCAAAGGTCATTGATTCCAATGCTC had a PBM binding z-score of 4.62.
With AGAACGCGGGCACGCTGAGTTGATAGCAGAGTAG, the PBM binding z-score is -0.403.
On to ATTATTAGTTGAGACGAGGGCAACCGATAGGTTG, for which the PBM binding z-score amounted to 1.29.
For the sequence TTACCAAGGTGAGCTGAGGTCGATGATCCAACTC, the PBM binding z-score stood at 2.51.
Sequence AGAAGGAGGGCACGCTGAGTTGATAGCAGAGTAG registered a PBM binding z-score of 1.41.
As for TTACCAAGGTAAGCTGAGGTCGTTGATCCAACTC, the PBM binding z-score was 2.84.
TCTCGTTGGTCACGGAGGTCACACACGACGGGTA registered a PBM binding z-score of 5.96.
The value for TCTGCTAGGTCAGTTAGTCAGCTAACGAGCTGCC was -0.204; that for ATCTCTAGGTAAGACTCAGTTCAGTTAAGAACGC was 1.12.
Sequence GCTGCTAAGTCAGGTTGGTCAGCTAACGGGTACG gave a PBM binding z-score of -0.547.
Take AATACAGGGTCATCGTAGGCCAGATTACGCACAG: the PBM binding z-score came to 5.22.
In the case of TCTATTAGCTGAAGGGCAACCGACGAGTCCGTTT, the PBM binding z-score was found to be 0.475.
On to AGTCAAAGTTCAGCTAGGTAACGTAAGATATGCT, for which the PBM binding z-score worked out at 3.03.
CAAAGTAGGTCAAAGGTCAAAGTCGAGCCAACCA displayed a PBM binding z-score of 6.63.

For the origin of these results see the supplement of paper PMC6555819.
